Measured values published in PubChem BioAssay (EPA / NIEHS).
Calls of active or inactive are those of the source. Rule for the calls: active = hit-call score of the fitted dose curve at least 0.9, where 1 is the maximum; inactive = score below 0.9.

Experiment: ATG_BRE_CIS: Attagene CIS-FACTORIAL HepG2 Assay for human Bone Morphogenetic Protein (BMP) Response Element (BRE) (AID 2282933)
Conditions: HepG2 BMP response element reporter, Attagene transcription factor profiling; actives raise or lower the signal
Experimental: ATG_CIS is a cell-based, multiplexed-readout assay that uses HepG2, a human liver cell line, with measurements taken at 24 hours after chemical dosing in a 24-well plate.ATG_BRE_CIS is one of 52 assay component(s) measured or calculated from the ATG_CIS assay. It is designed to make measurements of mRNA induction, a form of inducible reporter, as detected with fluorescence intensity signals by Reverse transcription polymerase chain reaction (RT-PCR) and Capillary electrophoresis technology.Data from the assay component ATG_BRE_CIS was analyzed into 1 assay endpoint. This assay endpoint, ATG_BRE_CIS, was analyzed with bidirectional fitting relative to DMSO as the negative control and baseline of activity. Using a type of inducible reporter, measures of mRNA for gain or loss-of-signal activity can be used to understand the reporter gene at the transcription factor-level as they relate to the gene SMAD1. Furthermore, this assay endpoint can be referred to as a primary readout, because this assay has produced multiple assay endpoints where this one serves a reporter gene function. To generalize the intended target to other relatable targets, this assay endpoint is annotated to the dna binding intended target family, where the subfamily is Smad protein.
Human liver HepG2 cells are transiently transfected with multiple reporter transcription units (MRTUs) in 6-well plates using FuGene 6 reagent (Roche; 3 ml FuGene/1 mg DNA). The MRTU constructs are regulated by a cis-regulating element (promoter). […] A major difference between the CIS and TRANS system is that in CIS activities of endogenous TFs are measured, whereas the TRANS assay evaluates changes in activities of exogenous, chimeric NR-Gal4 proteins. […] At the end of 24 hour incubation, total RNA was isolated using TriZol reagent (Invitrogen). The isolated RNA is then reverse-transcribed using oligo(dT) primer and Mo-MLV reverse transcriptase (Invitrogen) with DNAse I (Ambion) treatment for 30 min. The one-tenth of the produced cDNA was amplified by PCR using Taq DNA polymerase (Invitrogen) and two reporter sequence-specific primers. The PCR products were fluorescently labeled by primer extension with 6-arboxyfluorescein (6-FAM) 5'-labeled reporter sequence-specific primer (2 min at 95 C, 20 s at 68 C and 10 min at 72 C) and these products were digested with 5U of HpaI (New England Biolabs) for 2h at 37 C. The fragments were purified using Qiaquick PCR columns (Qiagen), analyzed on an ABI 3130xL genetic analyzer (Applied Biosystems) with peak positions identified by using a set of X-rhodamine (ROX)-labeled MapMarker1000 molecular weight standards (BioVentures). The raw capillary electrophoresis data was processed using Attagraph software (Attagene).

Question: For `N#Cc1cccnc1`, which outcome is on record?
Answer: inactive

Question: Which outcome does the source give for `Clc1cccc(Cl)c1` here?
Answer: inactive

Question: With `O=C(NC(=O)c1c(F)cccc1F)Nc1cc(Cl)c(OC(F)(F)C(F)C(F)(F)F)cc1Cl` (stereo not given) as the molecule, how does the outcome read?
Answer: inactive

Question: For `O=c1[nH]c(=O)n(Cl)c(=O)n1Cl`, which outcome is on record?
Answer: inactive

Question: Which outcome does the source give for `CC(C)C(C)(N)C#N` (stereo not given) here?
Answer: inactive

Question: For `CC(C)(C)c1ccc(CCOc2ncnc3ccccc23)cc1`, which outcome is on record?
Answer: inactive

Question: With `Brc1c(Br)c(Br)c(Oc2c(Br)c(Br)c(Br)c(Br)c2Br)c(Br)c1Br` as the molecule, how does the outcome read?
Answer: inactive

Question: For `O=[N+]([O-])c1ccccc1O`, which outcome is on record?
Answer: inactive

Question: Which outcome does the source give for `CC(=O)CN(CC(C)=O)N=O` here?
Answer: inactive

Question: Which outcome does the source give for `CN(C)C(=S)S` here?
Answer: inactive

Question: With `CCC(C)(C#N)N=NC(C)(C#N)CC` (stereo not given) as the molecule, how does the outcome read?
Answer: inactive

Question: With `CCOP(=S)(OCC)Oc1ccc(Cl)cc1Cl` as the molecule, how does the outcome read?
Answer: inactive

Question: For `COc1ccc([N+](=O)[O-])cc1O`, which outcome is on record?
Answer: inactive

Question: With `COCCl` as the molecule, how does the outcome read?
Answer: inactive

Question: For `CCN(N=O)C(N)=O`, which outcome is on record?
Answer: inactive

Question: Which outcome does the source give for `CC1(C)[C@H](C(=O)O[C@H](C#N)c2cccc(Oc3ccccc3)c2)[C@@H]1/C=C(\Cl)C(F)(F)F` here?
Answer: inactive

Question: With `O=c1oc2ccccc2c(O)c1C(CC(O)c1ccc(-c2ccc(Br)cc2)cc1)c1ccccc1` (stereo not given) as the molecule, how does the outcome read?
Answer: inactive

Question: For `O=C(NC(=O)c1c(F)cccc1F)Nc1cc(Cl)c(F)c(Cl)c1F`, which outcome is on record?
Answer: inactive

Question: With `CCOc1cc(C=O)ccc1O` as the molecule, how does the outcome read?
Answer: inactive

Question: With `CCCCN(CCCCO)N=O` as the molecule, how does the outcome read?
Answer: inactive

Question: Which outcome does the source give for `CC1CC(=O)O1` (stereo not given) here?
Answer: inactive

Question: Which outcome does the source give for `Clc1ccc(C(Cl)(Cl)Cl)cn1` here?
Answer: inactive

Question: For `N#Cc1ccncc1`, which outcome is on record?
Answer: inactive

Question: Which outcome does the source give for `Cc1cc(SCc2sc(-c3ccc(C(F)(F)F)c(F)c3)nc2C)ccc1OCC(=O)O` here?
Answer: inactive

Question: Which outcome does the source give for `C#C[C@]1(O)CC[C@H]2[C@@H]3CCC4=CC(=O)CC[C@]4(C)[C@H]3CC[C@@]21C` here?
Answer: inactive

Question: Which outcome does the source give for `C[As+](C)(C)CC(=O)[O-]` here?
Answer: inactive

Question: Which outcome does the source give for `CC(C)(COCC1CO1)COCC1CO1` (stereo not given) here?
Answer: inactive

Question: With `C[C@]12CC[C@@H](O)C[C@@H]1CC[C@@H]1[C@@H]2CC[C@]2(C)C(=O)CC[C@@H]12` as the molecule, how does the outcome read?
Answer: inactive

Question: For `COc1ccc(N)cc1`, which outcome is on record?
Answer: inactive

Question: For `COC(=O)c1cc(Oc2ccc(Cl)cc2Cl)ccc1[N+](=O)[O-]`, which AC50 is on record?
Answer: 64.1 µM (active)

Question: Which outcome does the source give for `CCOP(=S)(OCC)OP(=S)(OCC)OCC` here?
Answer: inactive

Question: With `CCOC(=O)CCN(SN(C)C(=O)Oc1cccc2c1OC(C)(C)C2)C(C)C` as the molecule, how does the AC50 read?
Answer: 163 µM (active)

Question: Which outcome does the source give for `OCC(c1ccc(Cl)cc1)c1ccc(Cl)cc1` here?
Answer: inactive

Question: With `O=S(=O)(c1ccc(Cl)cc1)c1cc(Cl)c(Cl)cc1Cl` as the molecule, how does the outcome read?
Answer: inactive

Question: With `O=S1(=O)OC(c2cc(Br)c(O)c(Br)c2)(c2cc(Br)c(O)c(Br)c2)c2ccccc21` as the molecule, how does the outcome read?
Answer: inactive

Question: Which outcome does the source give for `CCCCCCCCCCCCN(C)C` here?
Answer: inactive

Question: Which outcome does the source give for `CCCCS(=O)(=O)Cl` here?
Answer: inactive

Question: For `CCCCOP(=O)(CCCC)OCCCC`, which outcome is on record?
Answer: inactive

Question: For `C=CCOC(F)(C(F)(F)F)C(F)(F)F`, which outcome is on record?
Answer: inactive

Question: For `Cc1cccc(OP(=O)(Oc2cccc(C)c2)Oc2cccc(C)c2)c1`, which outcome is on record?
Answer: inactive
